This is an account of results in PubChem BioAssay.

Inconclusive results are not listed. Activity calls are given as the source filed them.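 The calls were made as follows, unless noted: active = Her2 level under about 52% in both replicate screens, with viability over 70% of control (limit read from the data); inconclusive = Her2 under the limit in one screen only, or viability under 70%; inactive = Her2 level above the set limit.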

A short description of assay [1]: reducers of endogenous Her2 protein level, primary screen, SKBR3 breast tumor cells, AlphaScreen, ATP viability (AID 461).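 As to Her2 level: lower value means less Her2 protein in the cells.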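 As to viability: percent of carrier control wells set as 100% viability.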 The note with it: 18-24 h, measured here: SKBR3 viability, ATP luminescence, at 10 µM.
The target in assay [2] is Receptor tyrosine-protein kinase erbB-2 (Homo sapiens) (UniProt P04626). The assay is described as above. The settings on record: 18-24 h, at 10 µM, stronger effect = lower value.
Chain of Receptor tyrosine-protein kinase erbB-2 (Homo sapiens) (P04626 whole entry, looked up): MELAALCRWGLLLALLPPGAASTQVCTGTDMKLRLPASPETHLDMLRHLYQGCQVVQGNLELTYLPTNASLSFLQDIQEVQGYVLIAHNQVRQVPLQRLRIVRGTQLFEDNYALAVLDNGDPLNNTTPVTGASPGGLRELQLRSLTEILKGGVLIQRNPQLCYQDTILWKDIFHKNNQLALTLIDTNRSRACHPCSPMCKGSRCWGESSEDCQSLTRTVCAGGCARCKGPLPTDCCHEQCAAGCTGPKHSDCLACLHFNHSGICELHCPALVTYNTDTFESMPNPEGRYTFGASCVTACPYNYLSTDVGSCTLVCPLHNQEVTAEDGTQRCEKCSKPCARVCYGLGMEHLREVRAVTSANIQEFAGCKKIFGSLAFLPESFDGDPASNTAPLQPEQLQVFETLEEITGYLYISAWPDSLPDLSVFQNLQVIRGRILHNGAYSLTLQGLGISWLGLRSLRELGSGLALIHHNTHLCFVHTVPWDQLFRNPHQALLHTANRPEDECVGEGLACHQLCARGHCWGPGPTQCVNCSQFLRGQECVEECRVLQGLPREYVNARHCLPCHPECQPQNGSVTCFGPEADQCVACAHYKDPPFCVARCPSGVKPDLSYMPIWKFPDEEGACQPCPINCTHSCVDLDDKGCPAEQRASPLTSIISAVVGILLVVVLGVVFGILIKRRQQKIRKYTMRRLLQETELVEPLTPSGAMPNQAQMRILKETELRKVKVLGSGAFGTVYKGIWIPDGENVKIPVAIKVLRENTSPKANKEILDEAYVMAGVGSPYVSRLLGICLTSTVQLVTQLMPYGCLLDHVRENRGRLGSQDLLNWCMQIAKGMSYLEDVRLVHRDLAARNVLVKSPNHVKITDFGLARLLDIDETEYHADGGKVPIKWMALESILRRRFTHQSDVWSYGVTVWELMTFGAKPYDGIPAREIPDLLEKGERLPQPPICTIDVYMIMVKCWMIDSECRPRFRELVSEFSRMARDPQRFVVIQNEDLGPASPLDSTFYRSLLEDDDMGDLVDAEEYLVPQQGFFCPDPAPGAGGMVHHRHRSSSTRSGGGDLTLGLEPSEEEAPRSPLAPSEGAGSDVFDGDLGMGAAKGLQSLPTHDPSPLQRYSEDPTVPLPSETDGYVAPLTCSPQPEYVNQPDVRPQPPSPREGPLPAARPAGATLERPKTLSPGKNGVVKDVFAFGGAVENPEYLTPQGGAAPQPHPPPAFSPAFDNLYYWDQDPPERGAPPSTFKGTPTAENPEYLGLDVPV
Assay [3] in a line: SK-BR-3 cell growth inhibitors, pilot screen, 24 h, human (AID 572;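 active = viability at or below 10% of carrier control in both of two separate runs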;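 also: compound exposure lasted between 18 and 24 h rather than exactly 24 h; 100% = carrier-treated control wells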). The note with it: SK-BR-3 viability, CellTiter-Glo luminescence, at 10 µM, stronger effect = lower value.
A short description of assay [4]: HUVEC growth inhibition – cell-based, human, primary screen (AID 575;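 active = viability at or below 30% in both replicate assays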;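 also: 100% = median of untreated cell wells with 0.1% DMSO on each plate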). The settings on record: HUVEC proliferation, CellTiter-Glo luminescence, 72 h; at 10 µM; stronger effect = lower value.
Assay [5] can be described thus: growth inhibitors of H69AR lung tumor, primary screen, human, duplicate replicates (AID 580;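 active = viability at or under a set limit in both replicates, limit being median viability minus 3 SD, cut at about 48% in these data, passing the limit was not always enough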;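 also: 100% = mean luminescence of untreated wells and 0% = no signal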). The settings on record: H69AR lung tumor cells viability, ATP luminescence, 72 h; at 10 µM; stronger effect = lower value.
Assay [6] can be described thus: reversal of MRP1-mediated doxorubicin resistance, pilot screen, H69AR cells, doxorubicin co-treatment (AID 601;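 active = viability loss from added drug above about 55%, and viability with drug at most 40%, in both replicates, limit read from the data, passing the limit was not always enough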). The note with it: CellTiter-Glo, 72 h, at 10 µM; for differential viability (reversal): stronger effect = higher value.
Assay [7] in a line: 384-well plate pilot, post-Golgi transport modulator project, inhibition of yeast transport mutant growth (AID 636; in the data active = inhibition above about 31%). The settings on record: absorbance 615 nm, about 18 h, stronger effect = higher value.
The nature of assay [8]: growth suppression of yeast trafficking mutant, preliminary HTS, modulators of trafficking downstream of Golgi apparatus project, 1536-format plate, OD 615 nm (AID 637; in the data active = inhibition above about 30%). The note with it: yeast transport mutant growth, absorbance 615 nm, 18 h; stronger effect = higher value.
The nature of assay [9]: OD615 S. cerevisiae growth inhibition, permissive medium, pilot counter-assay, permissive growth control for S. cerevisiae lifespan shortening project (AID 705;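 active = growth inhibition above 25% in both replicates, a cutoff set 3 SD above the mean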). The note with it: OD615, 24 h, at 10 µM, stronger effect = higher value.
Assay [10] can be described thus: Restrictive medium S. cerevisiae growth inhibition, OD615, pilot screen of yeast lifespan reduction project, restrictive growth control (AID 706;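 active = growth inhibition above a set limit, 3 SD over mean compound inhibition, in both replicates, cut at about 43% in these data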;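 also: modified DeaD lifespan yeast strain shifted to restrictive glucose medium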). The note with it: OD615, 48 h, at 10 µM, stronger effect = higher value.
A short description of assay [11]: viability gain of MRP-1-high H69AR cells under doxorubicin, pilot screen, MRP-1 activator project, CellTiter-Glo, duplicate (AID 807;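 active = viability increase at or above a cutoff of the median across tested compounds plus 3 SD, cut at about 8.5% in these data, passing the limit was not always enough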;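 also: compound pretreatment 18-22 h then 72 h combined with doxorubicin; 0% = doxorubicin alone and 100% = vehicle without doxorubicin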). The note with it: H69AR viability with doxorubicin, CellTiter-Glo luminescence; at 10 µM; stronger effect = higher value.
The nature of assay [12]: growth suppression of beta-catenin knockout HCT116, pilot screen, human colon tumor cells (AID 823;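 active = cell viability at or below a set limit in both duplicate runs, the limit being the all-compound median minus 4 SD, cut at about 23% in these data, passing the limit was not always enough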;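 also: 0% = wells killed by 20 µM Hyamine and 100% = untreated DMSO cell wells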). The note with it: CellTiter-Glo, 60 h, at 10 µM, stronger effect = lower value.
The nature of assay [13]: growth suppression of PTEN-deleted HCT116, pilot screen, cell-based, HCT116 clonal line, CellTiter-Glo (AID 824;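 active = viability at or below 27.92% in each of two runs, the all-compound median minus 4 SD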;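 also: 0% = 20 µM Hyamine control and 100% = vehicle cell control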). The note with it: 60 h, at 10 µM, stronger effect = lower value.
A short description of assay [14]: inhibitors of the yeast RAM network, pilot screen, dse1pr::URA3 reporter, 5-FOA selection (AID 869;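 active = inhibition over a set limit, the all-compound mean plus 3 SD, in both replicate runs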;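 also: 0% = DMSO wells with no growth and 100% = 10 µM 1-NA-PP1 with full growth; RAM network block rescues cells from 5-FOA so hits raise OD615 growth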). The settings on record: S. cerevisiae dse1pr::URA3 5-FOA growth, OD615, 2 d; at 10 µM; stronger effect = higher value; strain carries analog-sensitive mutant Cbk1 kinase.
Assay [15] in a line: RAM signaling pathway blockade in yeast – S. cerevisiae, Pdr1DBD-CYC8 efflux-inhibited sensitized strain, primary screen (AID 1298;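 active = RAM network inhibition above 8.4% in each of two replicates, 3 SD over the compound average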;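 also: 0% = DMSO untreated cells without growth and 100% = 10 µM 1-NA-PP1 full growth; higher means more yeast growth rescued from 5-FOA killing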). The settings on record: S. cerevisiae cbk1-as DSE1-URA3 strain, 5-FOA growth OD615, 2 d; at 50 µM; stronger effect = higher value.
The mark [16] stands for this setting: H69AR cells + 2 uM doxorubicin, measured here: viability with 2 uM doxorubicin, stronger effect = lower value.
[17] abbreviates: H69AR cells, compound alone cytotoxicity.

In the case of `CCOC(=O)CN1CC23C=CC(O2)C(C(=O)Nc2ccc(OCC)cc2)C3C1=O` (stereo not given), the viability in assay [1] was 100%; in assay [3] it was 100% (inactive); in assay [4], 102% (inactive); in assay [5] it was 96.4% (inactive); in assay [6] (setting [16]) it was 89.2%; in [6] (setting [17]), 96.4%. Also, the viability in assay [12] is 112% (inactive); in [13], 105% (inactive). The Her2 level in [2] was 96% (inactive). In assay [6] (H69AR cells + 2 uM doxorubicin), the differential viability (reversal) is 7.16% (inactive). In addition, the inhibition in assay [7] was -4.53% (inactive); in assay [8], 0.49% (inactive); in assay [14], 2.22% (inactive). In addition, the growth inhibition is 17% (inactive) in assay [9] and 13.4% (inactive) in assay [10]. Also, the viability increase in assay [11] is -0.57% (inactive). In addition, in assay [15], the RAM network inhibition was 0.21% (inactive).
With `CCN(CC)C1CCCCC1NS(=O)(=O)c1ccc(Cl)cc1` (stereo not given), the viability in assay [1] is 104%; in assay [3], 104% (inactive); in assay [4], 90.8% (inactive); in assay [5] it was 101% (inactive); in [6] (setting [16]), 87.8%; in assay [6] (setting [17]) it was 101%. The figures for the viability in assay [12] and in assay [13] were 86.5% (inactive) and 92.6% (inactive), respectively. Besides, the Her2 level in [2] was 116% (inactive). In addition, the differential viability (reversal) in assay [6] (H69AR cells + 2 uM doxorubicin) is 13.1% (inactive). Also, the inhibition in [7] was -3.6% (inactive); in [8] it was 3.28% (inactive); in assay [14], 1.03% (inactive). Besides, the growth inhibition was -12% (inactive) in assay [9] and -3.99% (inactive) in assay [10]. In addition, in [11], the viability increase is -1.53% (inactive). Moreover, the RAM network inhibition in assay [15] is 5.81% (inactive).
With `Cc1cc(C)nc(NC(=O)c2cnc3sccn3c2=O)n1`, the viability was 106% in [1]; 106% (inactive) in assay [3]; 90.5% (inactive) in assay [4]; 96.5% (inactive) in assay [5]; 105% in [6] (setting [16]); 96.5% in assay [6] (setting [17]). Moreover, the results for the viability in assay [12] and in assay [13] were 97.7% (inactive) and 98.3% (inactive), respectively. Further, the Her2 level in [2] is 88.5% (inactive). Further, the differential viability (reversal) in assay [6] (H69AR cells + 2 uM doxorubicin) is -8.39% (inactive). For the same compound, the inhibition in assay [7] was -4.67% (inactive); in assay [8], 4.5% (inactive); in assay [14], 0.9% (inactive). For the same compound, the growth inhibition in [9] is -12.5% (inactive); in [10], -10.7% (inactive). In assay [11], the viability increase was -1.3% (inactive). In addition, the RAM network inhibition in assay [15] is 0.52% (inactive).
As for `CC(C)CCn1c(NCCc2ccccc2)nc2c1c(=O)n(C)c(=O)n2C`, the viability was 80% in [1]; 80% (inactive) in [3]; 50.8% (inactive) in [4]; 81.8% (inactive) in [5]; 82.1% in [6] (setting [16]); 81.8% in [6] (setting [17]). In addition, the viability was 57.1% (inactive) in assay [12] and 57.4% (inactive) in assay [13]. In addition, in [2], the Her2 level was 57.5% (inactive). For the same compound, the differential viability (reversal) in assay [6] (H69AR cells + 2 uM doxorubicin) was -0.235% (inactive). In addition, the inhibition was -2.93% (inactive) in assay [7], 2.17% (inactive) in [8] and 1.94% (inactive) in [14]. For the same compound, the growth inhibition was -0.96% (inactive) in assay [9] and 8.48% (inactive) in assay [10]. For the same compound, the viability increase in [11] was -2.21% (inactive). In addition, the RAM network inhibition in [15] is -0.32% (inactive).
`CCOc1ccc(N(CC(=O)Nc2ccc(F)c(F)c2)S(=O)(=O)c2c(C)noc2C)cc1`: the viability is 83.5% in [1]; 83.5% (inactive) in assay [3]; 54% (inactive) in [4]; 65.8% (inactive) in assay [5]; 64.3% in assay [6] (setting [16]); 65.8% in assay [6] (setting [17]). The viability in assay [12] is 93% (inactive); in [13], 88.7% (inactive). Also, in assay [2], the Her2 level is 80% (inactive). Moreover, the differential viability (reversal) in assay [6] (H69AR cells + 2 uM doxorubicin) is 1.49% (inactive). Also, the inhibition was -4.4% (inactive) in assay [7], -1.31% (inactive) in [8] and 2.33% (inactive) in assay [14]. The growth inhibition in [9] is -11.3% (inactive); in [10], -9.45% (inactive). Further, the viability increase in assay [11] was -3.6% (inactive). Besides, in assay [15], the RAM network inhibition is 4.77% (inactive).
